Test systems include T-47D breast; BT-549 breast; MDA-MB-435 melanoma; SW-620 colon; MCF7 breast; HCT-116 colon; HCC-2998 colon; KM12 colon.
Assay in all cases: NCI-60 one-dose screen, 48 h (100 = growth as untreated, 0 = no growth, -100 = all killed)
Settings in all cases: 10 µM unless noted

About 83,000 compounds went through this panel and 20% of them were active in at least one assay; those are over-represented in the sample as a whole.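 Assay: single dose, 48 h. Readout: percent growth (0 = no net growth; negative = cell death). Active: <10.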 Values without a mark were called inactive. Calls of active or inactive are those of the source.

For `CCOC(=O)C1C(=O)NC(C(=O)OCC)(C(=O)OCC)C1CC` (centres undefined), the growth with T-47D breast is 109%; with BT-549 breast, 112%; in the assay with MDA-MB-435 melanoma, 115%; in the assay on SW-620 colon, 115%; with MCF7 breast, 104%; in the assay on HCT-116 colon it was 110%. Further, the results for the growth with HCC-2998 colon and in the assay with KM12 colon were 108% and 112%, respectively.
`CC1CN(C2CCCCC2)C(=O)NC1=O` (centres undefined): the growth in the assay with T-47D breast was 93%; with BT-549 breast, 104%; in the assay on MDA-MB-435 melanoma it was 112%; in the assay with SW-620 colon, 102%; in the assay with MCF7 breast it was 101%; with HCT-116 colon, 101%. Also, in the assay on KM12 colon, the growth was 111%.
Consider `COc1ccc(C(=O)COc2cccc(/C=C3\COc4ccc5ccccc5c4C3=O)c2)cc1`, for which the growth in the assay on T-47D breast is 32%; in the assay with BT-549 breast, 1.54% (active); in the assay with MDA-MB-435 melanoma, 64.8%; with SW-620 colon it was 27.8%; in the assay with MCF7 breast it was 16.1%; with HCT-116 colon, 59.2%. In addition, the figures for the growth in the assay on HCC-2998 colon and with KM12 colon were 63.9% and 67.8%, respectively.
As to `ICCC(c1ccccc1)(c1ccccc1)c1ccccc1`, the growth in the assay with T-47D breast is 39.2%; in the assay on BT-549 breast, 54.6%; with MDA-MB-435 melanoma, 35.9%; in the assay on SW-620 colon, 80.7%; in the assay with MCF7 breast, 35.1%; in the assay on HCT-116 colon, 33.2%. The growth in the assay with KM12 colon is 57.7%.
In the case of `O=C(C(=O)c1cc(Br)ccc1O)c1cc(Br)ccc1O`, the growth with T-47D breast was 8.38% (active); in the assay on BT-549 breast, 21.7%; in the assay on MDA-MB-435 melanoma, 49.8%; in the assay on SW-620 colon it was 66.5%; with MCF7 breast it was 36.5%; with HCT-116 colon, 40.3%. For the same compound, the growth in the assay with KM12 colon was 48.6%.
For the compound `CC(NC(=O)Oc1cccc2ccccc12)c1ccccc1` (centres undefined), the growth is 92.7% with T-47D breast; 106% in the assay with BT-549 breast; 102% in the assay on MDA-MB-435 melanoma; 98.6% in the assay with SW-620 colon; 87.8% with MCF7 breast; 105% with HCT-116 colon. Also, in the assay on KM12 colon, the growth was 99.8%.
Regarding `COc1ccc(-c2cnc(SCC(=O)Nc3ccc(-c4nc5ccccc5s4)cc3)n2-c2ccc(OC)cc2)cc1`, the growth was 93.1% in the assay on T-47D breast; 108% in the assay on BT-549 breast; 114% in the assay with MDA-MB-435 melanoma; 110% with SW-620 colon; 47.4% in the assay on MCF7 breast; 107% with HCT-116 colon. Besides, the growth with KM12 colon is 113%.
As for `Cc1ccc2nc(SCC(=O)Nc3ccc(-c4nc5ccccc5s4)c(Cl)c3)[nH]c2c1`, the growth in the assay with T-47D breast was 99.2%; in the assay on BT-549 breast, 103%; with MDA-MB-435 melanoma, 111%; in the assay with SW-620 colon, 111%; in the assay with MCF7 breast it was 90.6%; with HCT-116 colon it was 101%. The growth with KM12 colon was 115%.
Turning to `COc1ccc2cc(C3=CC(=O)CCC3)ccc2c1`, the growth with T-47D breast is 59.6%; with BT-549 breast it was 97.1%; with MDA-MB-435 melanoma, 93%; in the assay with SW-620 colon, 117%; in the assay with MCF7 breast, 110%; in the assay on HCT-116 colon, 92.5%. In the assay on KM12 colon, the growth is 109%.
Take `CCCCCCCCCCCCCCCCCC1=NC(C)(CO)CO1` (centres undefined): the growth was 87.7% in the assay with T-47D breast; 92.9% with BT-549 breast; 103% in the assay on MDA-MB-435 melanoma; 108% in the assay with SW-620 colon; 121% with MCF7 breast; 105% in the assay with HCT-116 colon. In addition, the growth was 98.3% in the assay with HCC-2998 colon and 102% with KM12 colon.
With `COc1ccc(CNC(=O)c2c(C)n([O-])c3ccccc3[n+]2=O)cc1`, the growth in the assay on T-47D breast was 81.3%; in the assay with BT-549 breast it was 76.8%; in the assay on MDA-MB-435 melanoma, 124%; in the assay with SW-620 colon it was 108%; in the assay on MCF7 breast, 91%; in the assay on HCT-116 colon, 97.9%. The growth in the assay with KM12 colon was 131%.
In the case of `Oc1ccc(/C=N/Nc2nc3ccccc3s2)c(O)c1`, the growth with T-47D breast was 26.8%; with BT-549 breast, 43.8%; in the assay on MDA-MB-435 melanoma, 39.7%; in the assay with SW-620 colon, 41.9%; in the assay on MCF7 breast, 26.5%; in the assay with HCT-116 colon, 25.2%. Also, the growth in the assay on KM12 colon is 15.7%.
Consider `COc1ccc(CNC(=O)c2c(C)n([O-])c3ccc(OC)cc3[n+]2=O)cc1`, for which the growth in the assay on T-47D breast was 115%; in the assay with BT-549 breast, 83.5%; with MDA-MB-435 melanoma, 115%; in the assay on SW-620 colon it was 107%; in the assay on MCF7 breast, 101%; in the assay with HCT-116 colon, 106%. Further, the growth with KM12 colon was 97.1%.
Regarding `CSc1nc(Nc2ccc(S(=O)(=O)Nc3ccon3)cc2)c(C#N)c(-c2ccc(Cl)cc2)n1`, the growth in the assay with T-47D breast is 97%; with BT-549 breast, 90.5%; in the assay on MDA-MB-435 melanoma it was 97.9%; with SW-620 colon, 70.5%; in the assay on MCF7 breast it was 94.3%; in the assay with HCT-116 colon, 65.8%. Besides, the figures for the growth in the assay on HCC-2998 colon and in the assay with KM12 colon were 94.4% and 104%, respectively.
On to `CCN(CC)c1ccc(N=C2C=CC(=O)C=C2NC(C)=O)cc1`, for which the growth with T-47D breast is 82.5%; with BT-549 breast it was 109%; in the assay on MDA-MB-435 melanoma it was 124%; in the assay with SW-620 colon it was 89%; in the assay with MCF7 breast, 82.6%; in the assay with HCT-116 colon, 97.9%. Also, the growth with KM12 colon was 98.6%.
For `O=C1C=CC(=O)N1c1ccccn1`, the growth in the assay with T-47D breast was 106%; with BT-549 breast, 104%; with MDA-MB-435 melanoma, 116%; in the assay with SW-620 colon, 101%; in the assay on MCF7 breast, 100%; in the assay with HCT-116 colon, 96.8%. Moreover, in the assay on KM12 colon, the growth was 107%.
For the compound `O=C(CC(C(=O)c1ccccc1)N1CCN(Cc2ccccc2)CC1)c1ccccc1` (centres undefined), the growth with T-47D breast was 45.6%; in the assay with BT-549 breast, 101%; in the assay on MDA-MB-435 melanoma, 109%; with SW-620 colon it was 11.8%; in the assay with MCF7 breast it was 52.1%; in the assay on HCT-116 colon it was 22.8%. Moreover, the growth with KM12 colon was 101%.
For the compound `COc1ccc2ncccc2c1Cc1c(OC)ccc2ncccc12`, the growth is 59.8% with T-47D breast; 90.3% in the assay with BT-549 breast; 12.4% in the assay on MDA-MB-435 melanoma; 40.5% in the assay with SW-620 colon; 57% in the assay with MCF7 breast; 59.2% in the assay with HCT-116 colon. Besides, in the assay on KM12 colon, the growth was 52.1%.
In the case of `Oc1c(Cl)cc(Oc2cc(Cl)c(O)c(CN3CCOCC3)c2)cc1CN1CCOCC1`, the growth with T-47D breast was 69.7%; in the assay on BT-549 breast, 96.5%; in the assay with MDA-MB-435 melanoma, 101%; in the assay with SW-620 colon, 98.3%; with MCF7 breast, 94.4%; with HCT-116 colon it was 87%. Besides, in the assay on KM12 colon, the growth is 102%.
In the case of `O=C(NCCNC(=O)Oc1cccc2ccccc12)Oc1cccc2ccccc12`, the growth in the assay with T-47D breast is 71.7%; in the assay with BT-549 breast, 105%; in the assay on MDA-MB-435 melanoma it was 114%; in the assay on SW-620 colon, 102%; with MCF7 breast, 84.4%; in the assay with HCT-116 colon, 99.7%. Also, the growth in the assay on KM12 colon was 104%.
Regarding `CCCCCc1c(C)[nH]c(/C=C2\N=C(c3ccc[nH]3)C=C2Oc2ccccc2)c1C`, the growth with T-47D breast was -61.1% [100 µM] (active); with BT-549 breast it was -97.1% [100 µM] (active); in the assay on MDA-MB-435 melanoma, -34.4% [100 µM] (active); in the assay on SW-620 colon, -54% [100 µM] (active); with MCF7 breast, -100% [100 µM] (active); in the assay on HCT-116 colon it was -4.84% [100 µM] (active). Further, the growth is -91.6% [100 µM] (active) in the assay on HCC-2998 colon and -81.7% [100 µM] (active) in the assay on KM12 colon.
As to `O=C(/C=C/c1ccc(C(F)(F)F)cc1)c1ccc(Nc2nc(NCCO)nc(NCCO)n2)cc1`, the growth in the assay on T-47D breast is 37.2%; in the assay on BT-549 breast, 21.3%; with MDA-MB-435 melanoma, 92.8%; with SW-620 colon, 1.28% (active); in the assay with MCF7 breast, 13.1%; in the assay on HCT-116 colon it was -25.4% (active). For the same compound, the growth with HCC-2998 colon was 97.4%; in the assay on KM12 colon, 19%.
For the compound `COc1cc(/C=C\C(C)=N\Nc2ccccc2)ccc1O`, the growth with T-47D breast was 68%; in the assay on BT-549 breast, 102%; in the assay with MDA-MB-435 melanoma, 69.7%; with SW-620 colon, 106%; with MCF7 breast, 82.4%; in the assay on HCT-116 colon it was 91.4%. Also, in the assay on KM12 colon, the growth is 52.8%.
As to `Cc1cc(C)nc(NS(=O)(=O)c2ccc(Nc3nc4nc(SCc5ccccc5)nc(-c5ccc(O)cc5)c4c(=O)[nH]3)cc2)n1`, the growth in the assay on T-47D breast is 79.1%; in the assay on BT-549 breast it was 107%; in the assay on MDA-MB-435 melanoma, 94.9%; in the assay on SW-620 colon, 101%; in the assay with HCT-116 colon it was 103%; with HCC-2998 colon, 100%. The growth with KM12 colon was 107%.
Take `Cc1ccc(C(=O)Cc2ccccc2)c(O)c1`: the growth was 95.8% with T-47D breast; 105% with BT-549 breast; 115% in the assay with MDA-MB-435 melanoma; 105% with SW-620 colon; 99.9% in the assay on MCF7 breast; 108% with HCT-116 colon. Moreover, the growth in the assay on KM12 colon was 110%.
With `CCOc1cc(/C=C/C(=O)CC(=O)/C=C/c2ccc(OC(=O)CNc3nc4ccc(OC)cc4s3)c(OCC)c2)ccc1OC(=O)CNc1nc2ccc(OC)cc2s1`, the growth was 79.7% in the assay with T-47D breast; -1.58% (active) in the assay on BT-549 breast; -22.2% (active) in the assay on MDA-MB-435 melanoma; 17.9% in the assay on SW-620 colon; 4.31% (active) in the assay with HCT-116 colon; 39.6% in the assay with HCC-2998 colon. For the same compound, the growth in the assay on KM12 colon is 9.4% (active).
Regarding `CCCCCCCCCCCCCCCCNC(=O)Nc1ccc2ccccc2c1`, the growth was 108% in the assay on T-47D breast; 97.4% in the assay with BT-549 breast; 103% with MDA-MB-435 melanoma; 94.2% in the assay on SW-620 colon; 101% in the assay on HCT-116 colon; 109% in the assay with HCC-2998 colon. Also, the growth in the assay with KM12 colon was 111%.
As to `CC1c2ccccc2-c2ccccc2N1C` (centres undefined), the growth is 85.7% in the assay on T-47D breast; 103% with BT-549 breast; 119% with MDA-MB-435 melanoma; 108% in the assay on SW-620 colon; 96% in the assay with HCT-116 colon; 105% in the assay on HCC-2998 colon. In the assay with KM12 colon, the growth was 104%.
Turning to `Cc1ccc2c(c1)C(=O)/C(=C\Nc1ccc(C(N)=O)cc1)C(O)O2` (centres undefined), the growth in the assay on T-47D breast was 73.9%; in the assay with BT-549 breast it was 82.4%; in the assay with MDA-MB-435 melanoma, 98.4%; in the assay with SW-620 colon, 93.2%; with HCT-116 colon it was 93.5%; in the assay with HCC-2998 colon, 134%. Also, in the assay on KM12 colon, the growth is 88.2%.

The values are drawn from PubChem BioAssay (NCI).
